Compound activity: PubChem, NMMLSC
HRas wt GTP = modulators of GTP binding to human HRas wildtype | P01112 | GST-Ras wt beads, Bodipy-FL-GTP binding, flow cytometry; actives lie on both sides | 0.14% of 190,000 active | GTP binding activity, % at 10 µM;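 active = GTP binding activity at least 20% away from the 100% baseline, either lowered as inhibitor or raised as activator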
Target sequence (P01112 whole entry, looked up): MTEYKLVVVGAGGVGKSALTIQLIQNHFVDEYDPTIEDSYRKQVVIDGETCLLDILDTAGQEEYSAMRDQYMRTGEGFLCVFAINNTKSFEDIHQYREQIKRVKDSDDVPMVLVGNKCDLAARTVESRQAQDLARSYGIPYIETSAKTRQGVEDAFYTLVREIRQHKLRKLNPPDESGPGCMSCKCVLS
Rab7 wt modul = modulators of GTP binding to dog Rab7 wildtype GTPase. GST-Rab7 beads, fluorescent GTP binding, flow cytometry; actives lie on both sides; untreated = 100%, excess cold GTP = 0%. GTP binding activity (percent of control), % at 10 µM. 0.055% of 190,000 active. AID 758;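 active = fluorescent GTP binding to Rab7 beads changed by at least 20 points from the 100% baseline, either direction, mostly lower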;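 note: median green fluorescence of bound Bodipy-FL-GTP per Rab7 bead population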
Rab2 wt GTP = changes GTP binding to wildtype dog Rab2A, up or down; P61105; GST-Rab2 wt beads, Bodipy-GTP binding, flow cytometry; GTP binding activity, % at 10 µM; 0.19% of 190,000 active; AID 760;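 active = GTP binding activity at least 20 points away from 100%, either lowered or raised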
Rac1 wt GTP bind = alters GTP binding to wildtype human Rac1; GST-Rac1 beads, fluorescent GTP binding, flow cytometry; actives lie on both sides; 0 = cold GTP competed, 100 = untreated; GTP binding activity (% of control), % at 10 µM; 0.27% of 190,000 active; P63000;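 active = GTP binding activity at least 20 points away from the 100% control level, either lower or higher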
Rac1 mut GTP = modulators of GTP binding to human Rac1 activated mutant | P63000 | GST-Rac1 activated beads, fluorescent GTP binding, flow cytometry; actives lie on both sides; 100% means binding = to untreated wells | percent activity (GTP binding), % at 10 µM | 0.11% of 190,000 active;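 active = GTP binding at least 20 percentage points away from the 100% baseline, in either direction, so actives lie on both sides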
Cdc42 wt = human Cdc42 wildtype GTP binding change, either direction; P60953; GST-Cdc42 beads, Bodipy-GTP binding, flow cytometry; actives lie on both sides; percent activity (GTP binding), % at 10 µM; 0.2% of 190,000 active; AID 761;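 active = percent activity GTP binding at least 20 points away from the 100% baseline, either down as inhibitor or up as activator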;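 note: median bead fluorescence of bound Bodipy-FL-GTP at 100 nM; below 100% means less GTP binding so inhibitor and above means activator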
Hits are given with their value; – = inactive; [ ] = remark or other dose. This is a sample that favours compounds with a hit; in the whole collection about 0.38% have one here.

SMILES	HRas wt GTP	Rab7 wt modul	Rab2 wt GTP	Rac1 wt GTP bind	Rac1 mut GTP	Cdc42 wt
Cc1ccc(-n2c(O)c(/C=N/c3ncc(Br)cc3Br)c(=O)[nH]c2=O)cc1	–	–	–	123[activator]	–	–
CCOCCCn1c(N)c(C(=O)Nc2sc3c(c2C(=O)OC)CCCC3)c2nc3ccccc3nc21	72	–	72	–	–	72
CCn1nc(/C=C/c2ccccc2)nc2c(=O)n(C)c(=O)nc1-2	–	–	–	–	–	76
Cc1c(N=Nc2c(O)[nH]c(=S)[nH]c2=O)c(=O)n(-c2ccccc2)n1C	–	–	–	–	–	–
O=c1[nH]c(=S)[nH]c(O)c1N=Nc1ccc(S(=O)(=O)N2CCc3ccccc32)cc1	–	–	–	120[activator]	–	–
Cc1cccc(-n2c(O)c(C=Nc3ccc(Br)cn3)c(=O)[nH]c2=O)c1	–	–	–	–	–	–
O=C(c1cccc2ccccc12)C1CCCN(C2CCC2)C1 (configuration not stated)	–	–	–	–	–	–
CN(C)C(Cc1ccccc1)C(=O)c1cccs1 (configuration not stated)	–	–	–	–	–	–
